High-throughput results as filed in PubChem BioAssay.
KB-3-1 tox – KB-3-1 parental cell cytotoxicity; Potency, µM (top dose mostly 46.1 µM), actives largely listed as cytotoxic; KB-3-1 viability, CellTiter-Glo ATP luminescence, 72 h; 1.4% of 400,000 active; also: % is scaled to controls: 0 for no effect and ±100 for the full control effect; nearly all actives have a fitted effect of over 60% in size
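Multi-concentration cytotoxicity screen in KB-3-1 cells grown in DMEM lacking phenol red with 10% FBS. After 72 h at 37 °C with compound, ATP-dependent luminescence was recorded.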
HT1080 IDH1KD tx – kills HT-1080 cells with IDH1 knockdown; HT-1080 IDH1 knockdown viability, ATP luminescence, 48 h; Potency, µM (highest dose often 46.1 µM), inactives show at the highest dose activity, negative = toxicity, actives largely listed as cytotoxic; 2% of 360,000 active; AID 686971;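 also: 0% = DMSO wells and -100% = cell-free medium wells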
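Using the IDH1-knockdown HT-1080 line run in the same batch and compound series as the NT line, viability after 48 h at 37 °C was determined by CellTiter-Glo luminescence and expressed as % activity.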
SW480 rerep – induces DNA re-replication in SW480 colon adenocarcinoma cells. SW480 DNA re-replication, Hoechst DNA content imaging, 48 h. Potency, µM (top dose mostly 46.1 µM), for inactives: at the highest dose re-replication activation, usual class: activators. 1.8% of 340,000 active. AID 624297; also: % of control where 0% means no effect; nearly all actives have a fitted effect of over 55% in size
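Quantitative HTS format with DMSO vehicle controls; 48 hr drug incubation at 37 C, then 40 min Hoechst staining and scanning imager measurement at 405 nm excitation.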
MCF10A rereplic – induces DNA re-replication in MCF 10a normal breast cells; AID 624296; MCF 10A DNA re-replication, Hoechst nuclear intensity, 48 h; 2.9% of 350,000 active; Potency, µM (top dose mostly 46.1 µM), without a hit: at the top dose activity, positive = re-replication, most hits filed as activators; also: % of control where 0% means no effect; nearly all actives have a fitted effect of over 50% in size
HT1080-NT tox – kills 2HG-producing HT-1080-NT fibrosarcoma cells; HT-1080-NT fibrosarcoma viability, CellTiter-Glo ATP luminescence, 48 h; Potency, µM (highest dose often 46.1 µM), for inactives: top-dose activity, negative = less viability, hits mostly cytotoxic; 1.6% of 360,000 active; AID 686970;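 also: NT is the 2HG producing partner of a matched IDH1 knockdown line; 0% = DMSO-treated cells and -100% = media-only wells without cells; nearly all actives have a fitted effect of over 55% in size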
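Toxicity toward the 2HG-producing NT line was scored as %Activity, normalised to DMSO and no-cell wells, from CellTiter-Glo luminescence after 48 hours' treatment.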
KB-V1 MDR tox – KB-V1 MDR subline cytotoxicity; AID 1347076; 3.4% of 400,000 active; KB-V1 MDR cells viability, CellTiter-Glo, 72 h; Potency, µM (top dose mostly 46.1 µM), actives largely listed as cytotoxic; also: % is scaled to controls: 0 for no effect and ±100 for the full control effect; nearly all actives have a fitted effect of over 60% in size
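In this primary screen, KB-V1 cells overexpressing P-gp are incubated with library compounds (lowest to highest concentration) for 72 h at 37 degrees C before a luminescent ATP viability read.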
* hit, by the source's call; i = inactive; ? = inconclusive; nt = no result shown; [ ] = another dose, or the depositor's remark. A selection: hits, their analogues and other compounds. The true share with any hit is near 7.9%. Calls follow the shape of the dose curve; as a rule, active = well fitted curve in the direction sought with a large enough effect; inconclusive = small, poorly fitted or top-dose-only effect, or another doubt; inactive = no such curve, though single readings can be large; an effect the other way counts as inactive or inconclusive. Potency is read from the fitted curve at half-maximal effect.

SMILES	KB-3-1 tox	HT1080 IDH1KD tx	SW480 rerep	MCF10A rereplic	HT1080-NT tox	KB-V1 MDR tox
CSc1nc2nc3c(cc2c(=O)n1-c1ccc(C)cc1)COC(C)(C)C3	i	9.5%	0.3%	9.0%	8.4%	?
O=C(Nc1cccc(-c2cccc(Cl)c2)c1)C1CCN(CC2CCOC2)CC1 (configuration not stated)	?	?	36.8%	14.8%	18.4µM*	i
COc1cc(N2C(=O)C=CC2=O)ccc1N1C(=O)C=CC1=O	18.4µM*	9.2µM*	13µM*	6.51µM*	?	?
Cc1cc(NC(=O)c2c(F)cccc2Cl)n(-c2nc3ccccc3[nH]2)n1	i	?	-4.7%[9.22 µM]	10µM*	?	i
CCN(C(=O)c1ccc(NC(C)=O)cc1)c1ccccc1C	i	10.2%	0.8%	2.0%	8.9%	i
CCOc1ccc(NS(=O)(=O)c2cc(C(=O)NCC3CCCO3)ccc2Cl)cc1 (configuration not stated)	i	-2.1%	-68.7%	0.3%	-4.6%	i
CC1CCCN(CCOc2ccc3ccccc3c2Br)C1 (configuration not stated)	?	18.4µM*	-6.8%	14.6µM*	20.6µM*	?
Cc1cccc2cc(C(c3nnnn3Cc3ccccc3)N3CCCc4ccccc43)c(=O)[nH]c12 (configuration not stated)	i	-1.4%	4.61µM*	5.17µM*	-0.2%	i
Cc1c(C(=O)Nc2ccncc2)sc2nc(-c3ccccc3)cn12	i	-5.8%	-0.1%	?	1.8%	i
COc1cc(NC(=O)COc2ccc(Cl)cc2)ccc1-c1cc2ccccc2oc1=O	?	?	?	7.31µM*	?	?
O=C(O)c1cccc(-n2c(/C=C/c3ccccc3)nc3ccccc3c2=O)c1	i	-2.9%	?	15.1%	-0.4%	i
Cc1cc(/C=C2\C(=N)N3N=CSC3=NC2=O)c(C)n1Cc1ccccc1	i	0.2%	-10.2%	29.1µM*	-0.6%	i
CCC(CC)C(=O)Nc1cccc(C(=O)N2CCCCCC2)c1	i	-10.7%	?	20.6µM*	0.0%	?
COc1ccc(CNC(=O)CCCn2ccc3cc(S(=O)(=O)N4CCCC4)ccc32)cc1	?	?	7.31µM*	20.6µM*	?	?
CC(C)[C@H](NC(=O)c1ccc(Cl)cc1)C(=O)Nc1cccc(S(=O)(=O)N2CCOCC2)c1	i	0.4%	nt	nt	9.1%	i
O=C(c1cc(N2C(=O)C3C4CCC(C4)C3C2=O)ccc1Cl)N1CCN(c2ccccc2)CC1 (configuration not stated)	i	1.1%	?	-35.6%	-11.2%	3.26µM*
O=C(c1ccccc1)c1ccc(OCC(O)CN2CCOCC2)cc1 (configuration not stated)	i	-2.1%	0.2%	-1.4%	-4.7%	i
O=c1[nH]c(CN2CCN(S(=O)(=O)/C=C/c3ccccc3)CC2)nc2ccccc12	i	-5.1%	1.7%	28.1%	-11.1%	i
COc1ccc(C2C(O)C(c3c[nH]c4ccccc34)=NN2C(=O)CCl)cc1 (configuration not stated)	?	0.651µM*	1.3µM*	4.61µM*	0.461µM*	14.6µM*
O=[N+]([O-])c1ccc2ncnc(N3CCN(Cc4ccc5c(c4)OCO5)CC3)c2c1	i	-15.0%	6.4%	-2.2%	-17.3%	?
CCOC(=O)c1sc2ncc([N+](=O)[O-])cc2c1N	i	10.2%	4.6%	2.3%	25.7%	?
CC(C)C[C@H]1CNC(=S)N1C[C@H]1CCCN1C[C@H](Cc1ccc(O)cc1)N1C[C@H](Cc2ccc(O)cc2)N(CC2CCCCCC2)C1=S	?	13µM*	nt	nt	11.6µM*	?
O=C(CCNC(=O)c1ccc([N+](=O)[O-])cc1)NCCc1ccc(Cl)cc1	i	8.1%	0.3%	10.3%	5.9%	?
CN(Cc1ccccc1)C(c1cc2ccccc2o1)c1nnnn1C(C)(C)C (configuration not stated)	?	-18.7%	nt	nt	-17.6%	i
O=CNCc1nc2ccccc2n1CCc1ccccc1	i	21.4%	2.91µM*	?	11.5%	?
SMILES	KB-3-1 tox	HT1080 IDH1KD tx	SW480 rerep	MCF10A rereplic	HT1080-NT tox	KB-V1 MDR tox
COCCN(C(=O)COC(=O)c1cccnc1SC)c1c(N)n(Cc2ccccc2)c(=O)[nH]c1=O	i	3.5%	-3.8%	-0.3%	-4.3%	i
Cc1ccc2[nH]c(C(=O)N/N=C/c3ccc([N+](=O)[O-])cc3)c(C)c2c1	?	-9.1%	11.4%	?	-11.1%	i
Cc1cc(OCc2cc(C(=O)N(C)Cc3nonc3C)no2)cc(C)c1Cl	i	-22.7%	23.8%	?	-24.8%	?
COc1cc(C=C2C(=O)C=CC2=O)ccc1O	20.6µM*	23.1µM*	nt	nt	14.6µM*	i
CCS(=O)(=O)N1CCCC(c2nc(-c3cccc(OC)c3)no2)C1 (configuration not stated)	i	2.1%	-6.4%	0.5%	3.6%	i
CCSc1nc2ccccc2c(OCc2cc(C(=O)OC)ccc2OC)c1C(=O)OC	i	nt	nt	nt	nt	?
CC(C)c1ccc2[nH]c3c(c2c1)CCCC3=O	i	?	-6.0%	-3.3%	20.6µM*	13µM*
CCc1nnc(NC(=O)CCN(c2cc(C)cc(C)c2)S(=O)(=O)c2ccc(Cl)cc2)s1	?	-7.6%	26.3%	?	0.9%	2.59µM*
Cc1ccc(S(=O)(=O)Nc2ccc(O)c3ncccc23)cc1	i	13µM*	18.6%	-13.5%	?	?
O=C(COC(=O)c1ccccc1NS(=O)(=O)c1cccs1)NCC12CC3CC(CC(C3)C1)C2	i	-9.4%	-2.4%	?	2.6%	14.6µM*
Cc1ccc(NC(=O)NCCCCc2ccccc2)cc1	i	6.9%	6.8%	-0.7%	5.7%	i
Cc1cc([N+](=O)[O-])cc(/C=N/n2c(C)nc3ccccc3c2=O)c1O	i	?	?	16.4µM*	?	?
CCCCCc1cc(=O)oc2c(C(CCN3CCCCC3)c3ccc4c(c3)OCO4)c(OC)cc(OC)c12 (configuration not stated)	i	?	?	33.8%	?	i
Cc1ccc(C)c(N2CCN(C(=O)c3cnn(C(C)(C)C)c3C3CCN(C(=O)OC(C)(C)C)CC3)CC2)c1	i	nt	nt	nt	nt	i
